Inconclusive results are not listed. A number with no mark means an inactive call. Calls of active or inactive are those of the source. Calls come from the whole dose curve; as a rule, active = well fitted activation curve with a large enough effect in the repeat runs; inconclusive = weak or mixed curves; inactive = no such curve, though single readings can be large or run the other way.
% is set by controls: 0 for no effect and ±100 for the full control effect.

This assay in a line: qHTS assay for small molecules that induce genotoxicity in human embryonic kidney cells expressing luciferase-tagged ATAD5 (AID 651632). Note: nearly all actives have a fitted effect of over 15% in size. The settings on record: HEK293T ATAD5-luciferase induction, 16 h; series mostly up to 83.3 µM; activation: at the top concentration. An excerpt:
U.S. Tox21 Program National Center for Advancing Translational Sciences [NCATS] NIH Chemical Genomics Center [NCGC] U.S. Environmental Protection Agency [EPA] National Institutes of Environmental Health Sciences [NIEHS] National Toxicology Program [NTP] U.S. Food and Drug Administration [FDA] Tox21 Assay Overview: As cancer cells divide rapidly and during every cell division they need to duplicate their genome by DNA replication. The failure to do so results in the cancer cell death. Based on this concept, many chemotherapeutic agents were developed but have limitations such as low efficacy and severe side effects etc. A new cell based assay was developed to find the compounds that effectively block DNA replication either by directly damaging DNA or by inhibiting other cellular mechanisms. Enhanced Level of Genome Instability Gene 1 (ELG1; human ATAD5) protein levels increase in response to various types of DNA damage. Using a luciferase reporter-gene tagged with ATAD5, a cell-based assay [developed by Kyungjae Myung, NHGRI, NIH] was used to measure the induction of ATAD5 in human embryonic kidney cells (HEK293T). So, increase in luciferase activity can be used to identify the compounds that cause genetic stress.
Tox21 Assay Protocol Summary: For genotoxicity screening, 2,000 cells in 5 uL/well were dispensed into white, solid-bottom 1536-well plates using a Multidrop Combi (Thermo Scientific) dispenser. Following transfer of 23 nL compound or DMSO vehicle by a pin tool, the plates were incubated 16 hr at 37C and 5% CO2. 5 ul Amplite (AAT Bioquest, Inc.) was then added to each plate and following 30 min incubation at room temperature, luciferase activity was quantified on a ViewLux CCD-based plate reader.
Background: Quantitative high-throughput screening tests each substance at several concentrations.
As for `C[C@@H]1O[C@@H](O[C@@H]2[C@@H](O)[C@H](OCCc3ccc(O)c(O)c3)O[C@H](CO[C@@H]3O[C@H](CO)[C@@H](O)[C@H](O)[C@H]3O)[C@H]2OC(=O)/C=C/c2ccc(O)c(O)c2)[C@H](O)[C@H](O)[C@H]1O`, the “activation” value was 0.975%.

Turning to `O=C(O)Cc1cn(-c2ccccc2)nc1-c1ccc(Cl)cc1`, the “activation” value was 0.442%.

For `Cc1cc(NC(=O)C2=C(O)c3ccccc3S(=O)(=O)N2C)no1`, the “activation” value is -0.507%.

Consider `O=C1c2ccccc2C(=O)c2cc(S(=O)(=O)O)ccc21`, for which the “activation” value was 0.923% [at 95.3 µM].

Consider `CCN1CCc2nc(N)oc2CC1`, for which the “activation” value is 4.19%.

On to `N[C@@H](CCC(=O)Nc1ccc([N+](=O)[O-])cc1)C(=O)O`, for which the “activation” value is 4.22%.

For `O=C(O)c1cc(Cl)cc([N+](=O)[O-])c1Cl`, the “activation” value was -2.32%.

Consider `O=C1O[C@@H]2[C@@H](O)[C@H](O)O[C@@H]2[C@H]1O`, for which the Potency entry was “inactive”.

As to `CCOC(=O)CC(=O)c1ccccc1`, the “activation” value is -3.09%.

For the molecule `C[C@H](N)[C@H](O)c1cccc(O)c1`, the “activation” value was -2.48% [at 39.1 µM].

Regarding `Cc1c(I)c(=O)n(-c2ccccc2)n1C`, the “activation” value was 4.37%.

For `C=C(C)C(=O)OCCNC(C)(C)C`, the “activation” value was -3.79%.

For `CCc1ccc(C=O)cc1`, the “activation” value was 0.888%.

In the case of `CC(=O)Nc1cccc(C)c1`, the “activation” value is -3.27% [at 95.3 µM].

As for `CC(CO)c1ccccc1` (stereo not given), the “activation” value was -2.74%.

Turning to `Cc1cc2cc3c(C)cc(=O)oc3c(C)c2o1`, the “activation” value was 0.993% [at 39.1 µM].

For `CCCCCCCCC1CCC(=O)O1` (stereo not given), the “activation” value was 5.72%.

Take `CN=C(NC#N)Nc1ccc(C2=NNC(=O)CC2C)cc1` (stereo not given): the “activation” value was 3.98%.

For the molecule `CCC(C)(CCC(C)C)C(=O)O` (stereo not given), the “activation” value is 2.3%.

For the molecule `C=C(C)C(=O)OCCN(CC)CC`, the “activation” value is -1.83%.

As for `O=S(=O)(O)c1ccc2cc(O)c(S(=O)(=O)O)cc2c1`, the “activation” value was -1.69%.

As for `Nc1nnc(-c2cccc(Cl)c2Cl)c(N)n1`, the “activation” value is 2.35%.

With `C[C@@H](Oc1ccc(CNC(=O)c2cccnc2Oc2ccc3c(c2)OCO3)c(F)c1)C(=O)O`, the “activation” value is 3.66%.

With `Cc1cccc2nccnc12`, the “activation” value was 1.01%.

For the molecule `COCCOCCOCCOCCOCCO`, the “activation” value was -0.98%.

Turning to `CC1COc2ccccc2N1` (stereo not given), the “activation” value was -1.23%.

`CCCOC(=O)C(C)O` (stereo not given): the “activation” value is 2.39% [at 95.3 µM].

`CC(=O)NCc1c(I)c(NC(C)=O)c(I)c(C(=O)O)c1I`: the “activation” value was 6.18%.

In the case of `CN1C(C)(C)CCCC1(C)C`, the “activation” value is 0.82%.

Turning to `CC(=O)CCCCn1c(=O)c2c(ncn2C)n(C)c1=O`, the “activation” value is 2.34% [at 39.1 µM].

In the case of `COc1ccc(S(=O)(=O)N2c3ccc(Cl)cc3[C@@](O)(c3ccccc3Cl)[C@H]2C(=O)N2CCC[C@@H]2C(N)=O)cc1OC`, the “activation” value was -4.56%.

On to `Cc1cccc(C)c1NC(=O)c1ccccc1C(=O)O`, for which the “activation” value is 0.792%.

In the case of `NNc1nnc(NN)c2ccccc12`, the “activation” value is 1.78%.

For the molecule `O=C1c2ccccc2C(=O)N1CCl`, the “activation” value is -0.984%.

As for `CCCCNC1CC(C)(C)NC(C)(C)C1`, the “activation” value is 1.56%.

Turning to `COc1ccc(-c2cc(=O)c3c(O)cc(O[C@@H]4O[C@H](CO[C@@H]5O[C@@H](C)[C@H](O)[C@@H](O)[C@H]5O)[C@@H](O)[C@H](O)[C@H]4O)cc3o2)cc1O`, the “activation” value was 5.06%.

As to `C[Si](C)(C)C`, the “activation” value was -1.56%.

For the molecule `O=S(O)(O)=S`, the activation is 2.28% [at 8.08 µM].

Turning to `C#CC(C)N(C)C(=O)Nc1ccc(Cl)cc1` (stereo not given), the “activation” value was 3.42%.

For `C=C(C)C(=O)OCc1ccccc1`, the “activation” value is -1.22%.

The values above are taken from PubChem BioAssay (Tox21).
